Bioassay records (PubChem BioAssay)
An excerpt weighted towards active compounds, which were near 0.74% of everything screened.
p97 inhibitor – blocks human p97 ATPase activity. recombinant p97 ATPase, Kinase-Glo ATP luminescence, 3 h. inhibition, % at 8 µM. 220,000 compounds, 0.42% hits. AID 1481; in the data active = inhibition above about 15%
DTT redox prof – compounds producing H2O2 with reducing agent – biochemical, NIH compound library profiling, artefact control for MLSCN library redox annotation, primary screen | 200,000 compounds, 0.03% hits | activation, % at 10 µM | DTT-dependent redox cycling H2O2, phenol red/HRP absorbance; 100% = 100 µM peroxide control, 0% = buffer;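 active = activation of at least 50% relative to the plate's high and low controls in the primary single-dose screen; inactive = activation below 50%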;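 also: compound incubated with DTT at 0.8 mM final as the reducing agent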
LYPLA1 counter – counter-screen for PME1 inhibitors: inhibitors of human LYPLA1; O75608; recombinant LYPLA1, FP-Rh probe fluorescence polarization; inhibition, % at 5.9 µM; 320,000 compounds, 0.16% hits; AID 2174;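 active = inhibition above the mean of all tested compounds plus 3 SD, set per campaign, cut at about 14% in these data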;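 also: inhibitors block serine hydrolase probe labeling of LYPLA1 so polarization falls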
Target sequence (O75608 whole entry, looked up): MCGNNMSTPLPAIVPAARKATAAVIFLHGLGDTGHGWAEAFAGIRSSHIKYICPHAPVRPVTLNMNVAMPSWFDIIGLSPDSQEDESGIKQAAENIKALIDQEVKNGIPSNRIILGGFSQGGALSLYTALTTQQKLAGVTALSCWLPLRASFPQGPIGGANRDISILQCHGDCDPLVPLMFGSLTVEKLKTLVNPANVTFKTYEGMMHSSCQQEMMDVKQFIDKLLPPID
LYPLA2 counter – counter-screen for PME1 inhibitors: inhibitors of human LYPLA2; O95372; recombinant LYPLA2, FP-Rh probe fluorescence polarization; inhibition, % at 5.9 µM; 320,000 compounds, 0.38% hits;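 active = inhibition above the screen-wide mean plus 3 SD, limit set per campaign, cut at about 26% in these data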
Target sequence (O95372 whole entry, looked up): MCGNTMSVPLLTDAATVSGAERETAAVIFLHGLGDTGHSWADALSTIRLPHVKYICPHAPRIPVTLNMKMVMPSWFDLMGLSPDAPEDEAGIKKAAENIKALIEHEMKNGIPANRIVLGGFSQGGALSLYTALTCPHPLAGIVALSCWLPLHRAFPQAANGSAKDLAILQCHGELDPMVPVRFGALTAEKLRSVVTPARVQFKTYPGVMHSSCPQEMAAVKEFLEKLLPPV
LYPLA2 conf – LYPLA2 (human) inhibition, confirmation counter-screen; recombinant LYPLA2, FP-Rh probe fluorescence polarization; 1,100 compounds, 72% hits; inhibition, % at 5.9 µM; shares compounds with LYPLA2 counter;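 active = mean inhibition across replicates above the hit cutoff set in the primary screen, cut at about 26% in these data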;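 also: blocked labeling of the enzyme by serine hydrolase FP-Rh probe lowers polarization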
LYPLA2 gel ABPP – LYPLA2 (human) inhibition, late stage results | rhLYPLA2 in mouse brain proteome, gel ABPP FP-Rh | AID 652029 | 150 compounds, 30% hits | shares compounds with LYPLA2 counter | inhibition, % at 20 µM;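 active = inhibition of LYPLA2 enzyme probe labeling above about 50%, limit read from the data; inactive = inhibition below that limit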;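 also: loss of FP-Rh probe labeling of the LYPLA2 gel band measured as band density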
Large screens that a line does not name were inactive (follow-up assays come after a bar, where shown).

CCCCNC(=O)c1onc(CSc2cc(C)cc(C)c2)c1C(=O)NCCCC	none (no result: p97 inhibitor, DTT redox prof)
COc1ccc(-c2cc(C3CCN(c4ccc(C(C)=O)cc4[N+](=O)[O-])CC3)[nH]n2)cc1	LYPLA2 counter 37 | LYPLA2 conf 42
Cc1ccc(Oc2ccc(Cl)cc2N)cc1	none
CCOC(=O)CSc1nnc(CSc2nc3sc4c(c3c(=O)[nH]2)CCC4)n1-c1ccccc1	LYPLA2 counter 57 | LYPLA2 conf 51
Cc1cccc(NC(=O)CN2C(=O)S/C(=C\c3ccc(-c4cccc(C(=O)O)c4C)o3)C2=O)c1	LYPLA2 counter 29.1 | LYPLA2 conf 35.2
COc1ccc(-c2cc(C3CCN(C(=O)OC(C)(C)C)CC3)[nH]n2)cc1	LYPLA2 counter 27 | LYPLA2 conf inactive
O=C(CN1C(=O)S/C(=C\c2ccc(C(=O)O)cc2)C1=O)Nc1ccccc1	LYPLA2 counter 58.4 (no result: p97 inhibitor, DTT redox prof) | LYPLA2 conf 66.7 | LYPLA2 gel ABPP 63.0
CCc1ccc(C(=O)Cn2ncc(Cl)c(Cl)c2=O)cc1	LYPLA2 counter 31.4 | LYPLA2 conf 35.0
CC(C)CCN1CC(=O)N2Cc3[nH]c4ccccc4c3C[C@H]2C1=O	LYPLA2 counter 60 (no result: p97 inhibitor, DTT redox prof) | LYPLA2 conf 56 | LYPLA2 gel ABPP inactive
CC1CCCN(C(=O)CN2C(=O)C(C)Oc3ccccc32)C1 (centres undefined)	LYPLA2 counter 29 (no result: p97 inhibitor, DTT redox prof) | LYPLA2 conf inactive
COC(=O)c1ccc(N2CCC(c3cc(-c4ccc(OC)cc4)n[nH]3)CC2)c([N+](=O)[O-])c1	LYPLA2 counter 26 | LYPLA2 conf inactive
Cc1ccc(C)c(N2CCN(C(=O)c3cc4sccc4n3C)CC2)c1	none
Cc1ccc(F)cc1CNC(=O)c1cc(COc2ccc3ncccc3c2)on1	LYPLA2 counter 46 | LYPLA2 conf 54 | LYPLA2 gel ABPP inactive
O=C(c1ccc(N2CCN(C(=O)c3ccccc3)CC2)cc1)c1cccc(F)c1	LYPLA2 counter 26.6 (no result: p97 inhibitor, DTT redox prof) | LYPLA2 conf 30.1
CC1CCCN(S(=O)(=O)c2ccc(NC(=O)[C@@H]3CCCN3C(=O)c3cccs3)cc2)C1 (some centres undefined)	none (no result: p97 inhibitor, DTT redox prof)
O=C(Nc1ccc(S(=O)(=O)Nc2ncccn2)cc1)C1=NN(c2ccccc2)C(=O)CC1	none (no result: DTT redox prof)
COc1cc(NC2c3ncccc3C(=O)N2Cc2ccco2)cc(OC)c1OC (centres undefined)	none
O=C(COC(=O)/C=C/c1cccc(C(F)(F)F)c1)NC1CCCCCC1	none (no result: p97 inhibitor, DTT redox prof)
Cc1ccc(C(=O)N2CC(=O)Nc3ccc(F)cc3C2c2ccccc2)cc1[N+](=O)[O-] (centres undefined)	LYPLA2 counter 34 | LYPLA2 conf 34
O=C1[C@@H]2Cc3c([nH]c4ccccc34)CN2C(=O)CN1CCO	none (no result: p97 inhibitor, DTT redox prof)
CCCCCCCOc1ccc(OC(=O)c2ccncc2)cc1	LYPLA2 counter 32 | LYPLA2 conf 49
N#Cc1ccc(CN2CCN(CC(=O)NCCc3ccc(Cl)cc3Cl)CC2)cc1	LYPLA2 counter 27 (no result: p97 inhibitor, DTT redox prof) | LYPLA2 conf inactive
CCOC(=O)CSc1nnc(CSc2nc3sc4c(c3c(=O)[nH]2)CCC4)n1C	none
CN(Cc1nc(-c2ccccn2)no1)S(=O)(=O)c1ccc(Br)cc1	LYPLA2 counter 37 | LYPLA2 conf 35
CN(Cc1nc(-c2cccnc2)no1)S(=O)(=O)c1ccc(Br)cc1	LYPLA2 counter 41 | LYPLA2 conf 31
CC(C)N(Cc1nc(-c2ccccc2)no1)C(=O)CN(C)S(=O)(=O)c1ccc(Br)cc1	none
O=C(NNc1ccccc1[N+](=O)[O-])Nc1ccccc1	LYPLA2 counter 27.5 | LYPLA2 conf inactive
Cc1ccc(C2=NOC(C)(c3nnc(Cc4ccccc4)o3)C2)cc1 (centres undefined)	none (no result: p97 inhibitor, DTT redox prof)
O=C(NCc1cccc(Cl)c1)c1cc(COc2ccc3ncccc3c2)on1	LYPLA2 counter 39 | LYPLA2 conf 36
CC12CCC(=O)N1C(C(=O)NNC(=O)c1cccc(Cl)c1)CS2 (centres undefined)	LYPLA2 counter 35 (no result: p97 inhibitor, DTT redox prof) | LYPLA2 conf inactive
CSCCC1NC(=O)N(CC(=O)N2N=C(c3ccc(Cl)cc3)CC2c2ccco2)C1=O (centres undefined)	LYPLA2 counter 41 | LYPLA2 conf 37
COc1ccc(-c2cc(C(=O)NC(C)c3ccccn3)c3ccccc3n2)cc1OC (centres undefined)	none (no result: p97 inhibitor, DTT redox prof)
O=C1c2ccccc2C(=O)c2c1cccc2N(CCO)CCO	none (no result: p97 inhibitor, DTT redox prof)
C=CCn1c(SCC(=O)NCCc2ccccc2)nnc1C1CC1	none (no result: p97 inhibitor, DTT redox prof)
CSc1cc(C)c(OCC(=O)Nc2c(C)nn(C)c2C)c(C)c1	none (no result: p97 inhibitor, DTT redox prof)
NC(=O)c1ccccc1NC(=O)c1cc(S(=O)(=O)N2CCCCC2)ccc1N1CCOCC1	none (no result: p97 inhibitor, DTT redox prof)
CCCOc1ccc(-c2c(=O)n(OCC(=O)OCC)c3ccccc3[n+]2[O-])cc1	LYPLA2 counter 27 (no result: p97 inhibitor, DTT redox prof) | LYPLA2 conf 72
Cc1cc(F)ccc1NCc1cc2c(cc1[N+](=O)[O-])OCO2	LYPLA2 counter 27 | LYPLA2 conf inactive
Cc1cc2c(NC(=O)Nc3ccccc3)cccc2nn1	LYPLA2 counter 35 (no result: DTT redox prof) | LYPLA2 conf 36
CCn1cc(S(=O)(=O)NC2CCCCC2)cn1	none (no result: p97 inhibitor, DTT redox prof)
O=C(COc1ccccc1)c1cn(CC(=O)N2CCCC2)c2ccccc12	none
O=C(Nc1cccc(NC(=O)c2ccco2)c1)c1ccc2c(c1)OCO2	none
O=C(CSCc1ccccc1Cl)Nc1c[nH]c(=O)[nH]c1=O	LYPLA2 counter 39 | LYPLA2 conf inactive
CC(=O)c1ccc(N2CCN(C(=O)Nc3ccc(C(C)C)cc3)CC2)cc1	LYPLA2 counter 48 | LYPLA2 conf 42
Cc1ccc(C(=O)O)cc1NC(=S)NC(=O)Cc1ccccc1	none
CCOC(=O)C1CCN(C(=O)c2ccc(Oc3cc(Cl)cc(Cl)c3)o2)CC1	LYPLA2 counter 26.5 (no result: DTT redox prof) | LYPLA2 conf 48.9
Cc1cc(C)c(C(=O)NCC(=O)c2ccccc2)c(C)c1	none (no result: p97 inhibitor, DTT redox prof)
CCCc1cc(=O)n2nc(N3CCC(C(=O)N4CCN(c5ccc(OC)cc5)CC4)CC3)sc2n1	LYPLA2 counter 51 (no result: p97 inhibitor, DTT redox prof) | LYPLA2 conf 49
Cc1cc(=O)oc2c(C)c(OCC(=O)N3CCN(c4ccccc4)CC3)ccc12	none (no result: p97 inhibitor, DTT redox prof)
Cc1cccc(NC(=O)COC(=O)CCc2ccc(S(=O)(=O)N3CCOCC3)cc2)c1C	none
O=C(CN1CCN(C(=O)c2cccc(S(=O)(=O)N3CCCC3)c2)CC1)Nc1ccc(F)cc1	none (no result: p97 inhibitor, DTT redox prof)
Cc1cc(Cl)ccc1OCC(O)CNCCc1ccc(S(N)(=O)=O)cc1 (centres undefined)	none (no result: p97 inhibitor, DTT redox prof)
O=C(O)c1ccc(CN2C(=O)c3ccc(Oc4ccc([N+](=O)[O-])cc4)cc3C2=O)cc1	LYPLA2 counter 59 (no result: p97 inhibitor, DTT redox prof) | LYPLA2 conf 66 | LYPLA2 gel ABPP 59
CCCCCCCOc1ccc(OC(=O)c2cccnc2)cc1	LYPLA2 counter 41 | LYPLA2 conf 48
